# Experimental data taken from publication PMC5700166.
# Residue numbers refer to the chain shown, from its start.
# What was measured:
# Experiment in all cases: protein-binding microarray (PBM); PBM: ~300 nM protein, 6 mM HEPES pH 7.8, 80 mM KCl, 0.5 mM EDTA, 0.5 mM EGTA, 6% glycerol, 35 ng/ul poly-dIdC, 1% milk, 1 h, room temperature; Ap Aiptasia and Nv Nematostella (sea anemones) / Co Capsaspora / Aq Amphimedon (sponge) / Dm Drosophila / Hu human; RHD is the Rel homology domain; high values mean tight binding
# Settings in all cases: dsDNA, one strand shown
# GST-Ap-NF-kB RHD = biological target: T1, GST-Ap-NF-kB RHD (Exaiptasia pallida (Aiptasia), UniProt A0A913YAJ5 2-422)
# T1 sequence: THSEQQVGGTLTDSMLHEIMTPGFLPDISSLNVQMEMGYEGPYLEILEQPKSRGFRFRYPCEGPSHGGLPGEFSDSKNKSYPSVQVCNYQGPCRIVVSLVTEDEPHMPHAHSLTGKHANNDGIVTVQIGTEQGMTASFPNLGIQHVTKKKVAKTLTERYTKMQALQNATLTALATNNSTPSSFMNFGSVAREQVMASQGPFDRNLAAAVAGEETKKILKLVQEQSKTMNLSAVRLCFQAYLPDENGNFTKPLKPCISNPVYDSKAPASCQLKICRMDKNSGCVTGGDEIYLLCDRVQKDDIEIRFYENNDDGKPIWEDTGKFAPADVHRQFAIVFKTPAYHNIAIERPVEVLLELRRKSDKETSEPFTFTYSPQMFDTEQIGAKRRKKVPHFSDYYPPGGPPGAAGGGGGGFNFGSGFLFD
# [1] = biological target: T2, GST-Nv-NF-kB (Cys allele) (Nematostella vectensis, UniProt E5G601 2-411)
# T2 sequence: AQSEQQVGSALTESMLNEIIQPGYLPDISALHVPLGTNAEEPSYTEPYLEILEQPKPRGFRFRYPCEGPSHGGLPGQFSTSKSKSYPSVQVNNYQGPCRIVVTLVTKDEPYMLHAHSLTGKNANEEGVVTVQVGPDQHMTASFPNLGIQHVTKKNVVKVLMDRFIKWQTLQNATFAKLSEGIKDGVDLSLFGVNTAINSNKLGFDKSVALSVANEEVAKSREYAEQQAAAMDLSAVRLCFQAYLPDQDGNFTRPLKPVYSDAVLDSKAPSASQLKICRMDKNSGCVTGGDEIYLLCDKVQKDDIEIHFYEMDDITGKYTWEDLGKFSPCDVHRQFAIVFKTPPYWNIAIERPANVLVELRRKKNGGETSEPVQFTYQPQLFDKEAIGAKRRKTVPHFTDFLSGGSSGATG
# [2] = biological target: T3, GST-Nv-NF-kB (Ser allele) (Nematostella vectensis, UniProt A7UNT2 2-411)
# T3 sequence: T2 sequence with Q21R, C66S, S207N, E215Q, V217A, E225K, A268E, D399E
# GST-Co-NF-kB = biological target: T4, GST-Co-NF-kB (Capsaspora owczarzaki, UniProt F1ARL5 200-546)
# T4 sequence: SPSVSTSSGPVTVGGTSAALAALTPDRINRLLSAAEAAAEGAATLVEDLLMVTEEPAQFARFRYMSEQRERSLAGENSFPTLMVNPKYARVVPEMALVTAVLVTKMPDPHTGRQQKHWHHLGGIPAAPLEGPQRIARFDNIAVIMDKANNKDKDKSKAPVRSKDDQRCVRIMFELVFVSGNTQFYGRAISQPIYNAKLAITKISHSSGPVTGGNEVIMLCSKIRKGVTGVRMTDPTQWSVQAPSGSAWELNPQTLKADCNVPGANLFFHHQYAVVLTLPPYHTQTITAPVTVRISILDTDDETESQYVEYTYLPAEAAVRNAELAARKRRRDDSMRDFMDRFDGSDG
# GST-Dm-Relish = biological target: T5, GST-Dm-Relish (Drosophila melanogaster, UniProt Q94527 99-473)
# T5 sequence: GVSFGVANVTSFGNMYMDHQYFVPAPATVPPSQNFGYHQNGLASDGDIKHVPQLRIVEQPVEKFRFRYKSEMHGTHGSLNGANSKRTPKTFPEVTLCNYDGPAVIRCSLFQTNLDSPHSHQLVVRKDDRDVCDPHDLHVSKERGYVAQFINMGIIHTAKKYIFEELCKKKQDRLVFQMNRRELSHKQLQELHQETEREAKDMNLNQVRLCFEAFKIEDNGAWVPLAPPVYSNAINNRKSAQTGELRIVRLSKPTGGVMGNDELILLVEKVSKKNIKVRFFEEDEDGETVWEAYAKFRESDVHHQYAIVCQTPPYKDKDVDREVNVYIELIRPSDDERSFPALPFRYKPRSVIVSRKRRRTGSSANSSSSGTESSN
# GST-Aq-NF-kB = biological target: T6, GST-Aq-NF-kB (Amphimedon queenslandica, UniProt A9Y5G7 2-389)
# T6 sequence: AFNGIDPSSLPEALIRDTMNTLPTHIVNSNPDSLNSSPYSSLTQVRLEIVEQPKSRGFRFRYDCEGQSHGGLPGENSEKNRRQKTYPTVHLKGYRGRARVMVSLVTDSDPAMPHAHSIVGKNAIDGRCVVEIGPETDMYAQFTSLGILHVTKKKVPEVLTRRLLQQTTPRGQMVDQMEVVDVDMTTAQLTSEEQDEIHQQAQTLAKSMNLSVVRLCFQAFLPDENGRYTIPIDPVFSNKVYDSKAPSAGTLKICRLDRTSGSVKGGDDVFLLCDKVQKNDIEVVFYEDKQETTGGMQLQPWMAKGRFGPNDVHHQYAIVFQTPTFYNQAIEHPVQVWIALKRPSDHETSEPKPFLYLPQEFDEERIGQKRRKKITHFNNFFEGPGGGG
# GST-Hu-p50 = GST-Hu-p50 (Homo sapiens, UniProt P19838 7-356)
# GST-Hu-p50, sequence (P19838 7-356): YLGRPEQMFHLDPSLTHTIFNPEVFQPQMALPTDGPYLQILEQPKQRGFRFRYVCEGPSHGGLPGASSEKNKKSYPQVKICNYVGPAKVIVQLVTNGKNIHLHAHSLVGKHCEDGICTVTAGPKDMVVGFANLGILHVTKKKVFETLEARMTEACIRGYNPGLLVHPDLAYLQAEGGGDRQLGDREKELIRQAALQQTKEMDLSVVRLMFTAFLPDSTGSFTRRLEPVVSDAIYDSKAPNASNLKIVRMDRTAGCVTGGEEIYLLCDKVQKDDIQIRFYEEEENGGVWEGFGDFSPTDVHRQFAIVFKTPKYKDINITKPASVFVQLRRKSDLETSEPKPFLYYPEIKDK
Sequence,binding signal (GST-Ap-NF-kB RHD) [z-score],binding signal [1] [z-score],binding signal [2] [z-score],binding signal (GST-Co-NF-kB) [z-score],binding signal (GST-Dm-Relish) [z-score],binding signal (GST-Aq-NF-kB) [z-score],binding signal (GST-Hu-p50) [z-score]
CCGATTAACATCACGGGGAATTATGATGTTAATCGGGTCTTGATTCGCTTGACGCTGCTG,7.23,8.96,9.51,8.2,6.78,6.42,6.24
CCGATTAACATCAAGATTTCCCATGATGTTAATCGGGTCTTGATTCGCTTGACGCTGCTG,2.43,4.42,4.61,4.11,2.29,3.35,3.33
CCGATTAACATCAGGACAGCCCCTGATGTTAATCGGGTCTTGATTCGCTTGACGCTGCTG,3.75,5.09,2.05,1.05,2.67,6.62,4.14
CCGATTAACATCAGGGGTATTTATGATGTTAATCGGGTCTTGATTCGCTTGACGCTGCTG,5.75,5.26,5.54,4.66,3.79,5.15,5.56
CCGATTAACATCAGAAGTTCCCCTGATGTTAATCGGGTCTTGATTCGCTTGACGCTGCTG,7.97,8.26,8.1,7.36,8,7.04,5.84
CCGATTAACATCAGGGGGGAAACTGATGTTAATCGGGTCTTGATTCGCTTGACGCTGCTG,7.64,7.15,8.2,11.1,5.47,5.87,6.97
CCGATTAACATCAGGGGAACCACTGATGTTAATCGGGTCTTGATTCGCTTGACGCTGCTG,7.59,6.92,7.26,5.2,10.4,7.58,5.33
CCGATTAACATCAAAAATCTCCCTGATGTTAATCGGGTCTTGATTCGCTTGACGCTGCTG,3.7,6.51,6.86,3.4,2.94,6.14,4.72
CCGATTAACATCAGGGAAATCCCTGATGTTAATCGGGTCTTGATTCGCTTGACGCTGCTG,9.75,11.4,9.68,4.02,10.3,10.9,7.17
CCGATTAACATCAAAAACCCCCCTGATGTTAATCGGGTCTTGATTCGCTTGACGCTGCTG,10.5,9.26,9.71,5.82,11.3,8.84,7.78
CCGATTAACATCAAGGGGAATCCTGATGTTAATCGGGTCTTGATTCGCTTGACGCTGCTG,9.67,11,10,5.17,9.09,7.69,6.99
CCGATTAACATCACGGGGAAATCTGATGTTAATCGGGTCTTGATTCGCTTGACGCTGCTG,7.76,8.56,10.6,10.1,6.19,6.37,6.25
CCGATTAACATCAGGGGATTGCATGATGTTAATCGGGTCTTGATTCGCTTGACGCTGCTG,5.77,5.89,6.93,2.38,4.62,4.23,5.31
CCGATTAACATCACGGGATTCCCTGATGTTAATCGGGTCTTGATTCGCTTGACGCTGCTG,6.4,6.23,5.14,2.93,10.2,7.3,4.17
CCGATTAACATCAGGGGAGGTAATGATGTTAATCGGGTCTTGATTCGCTTGACGCTGCTG,2.69,2.66,4.61,3.71,1.22,2.71,2.14
CCGATTAACATCAGGAGGTCCCCTGATGTTAATCGGGTCTTGATTCGCTTGACGCTGCTG,5.22,3.71,2.14,1.57,4.16,5.29,3.18
CCGATTAACATCAGGGGTTTTTATGATGTTAATCGGGTCTTGATTCGCTTGACGCTGCTG,8.01,8.52,7.26,2.38,8.58,7.14,7.21
CCGATTAACATCAGGGGAAACAATGATGTTAATCGGGTCTTGATTCGCTTGACGCTGCTG,5.65,7.25,9.76,8.67,3.09,4.59,5.36
CCGATTAACATCAGGGGATTTGATGATGTTAATCGGGTCTTGATTCGCTTGACGCTGCTG,6.34,6.28,8.85,2.37,4.27,4.26,6.12
CCGATTAACATCAAAAGTTCCCCTGATGTTAATCGGGTCTTGATTCGCTTGACGCTGCTG,8.35,9.74,10.9,9.64,9.48,7.95,6.5
CCGATTAACATCAGTAAATCCCATGATGTTAATCGGGTCTTGATTCGCTTGACGCTGCTG,1.49,1.09,1.18,1.48,7.4,2.3,1.94
CCGATTAACATCAAAATTCCCCCTGATGTTAATCGGGTCTTGATTCGCTTGACGCTGCTG,10.1,11.6,13.3,11.3,9.16,9.32,8.09
CCGATTAACATCAGGGGAGTTCATGATGTTAATCGGGTCTTGATTCGCTTGACGCTGCTG,5.95,4.23,4.73,3.54,3.15,3.96,4.11
CCGATTAACATCAAGGGTATTCCTGATGTTAATCGGGTCTTGATTCGCTTGACGCTGCTG,5.29,5.81,4.65,1.17,7.04,5.86,4.55
